The values below come from ChEMBL document CHEMBL3988442, “University of Dundee, Small-Polar-MMV Screening Library” (2021).

Each structure is given as a SMILES string. About 13,000 (27%) of roughly 48,000 compounds showed an effect of 50% or more. This is one part of the list.

This assay deals with Wolbachia pipientis. The assay can be described thus: Anti-Wolbachia Cell-Based Screen. To be noted: 5 µM. It is filed as functional. Further details: scale not given: in the data most compounds retested in dose-response had high values.
`COCCNc1nc2c(c(NCC3CCOC3)n1)CCNCC2` (stereo not given): the “Percent Effect” value is reported as 0.8355%.
Under `CCOc1ccc(C(=O)CCC(=O)NCCc2nncn2CC)cc1C` stands -15.05%.
`CC(C)(C)C(=O)NCCc1cc2nc(-c3ccncc3)ccn2n1`: the “Percent Effect” value turned out to be 129.3%.
Regarding `CCCOc1ccc(CNC2CCCc3c2cnn3CC)cc1OC` (stereo not given), the “Percent Effect” value was 1.181%.
Then `CCOC(=O)C1CCN(C(=O)c2cnn(-c3ccc(C)cc3)c2N)CC1`, with 105.1%; and `CC(=O)Nc1ccc(Oc2ccc(CN3CCCC3)cc2F)cc1`, with 96.27%; and `Cc1nc(C2CCCN(C(=O)CCCOc3cccc(F)c3)C2)no1` (stereo not given), with -2.46%.
Then `CC[C@@H]1N(CC2CCOCC2)CCC[C@]12CCC(=O)N2.O=C(O)C(F)(F)F`, with -7.738%.
Under `CC(=O)N1CCN(CC(=O)NCCCN(C)c2ccccc2)CC1` stands -6.128%; under `CN1CCCc2sc(C(=O)NC3CC3)nc21`, -6.027%; under `O=C(CC(F)(F)F)N1CCCC(c2nccn2Cc2ccncc2)C1` (stereo not given), -5.55%.
For `CCCn1[nH]cc/c1=N\C(=O)CN1CCc2c(nc(C(C)C)n2C)C1`, the “Percent Effect” value is reported as -3.864%.
Under `CCS(=O)(=O)N1Cc2ncn(CC3CC3)c2C(COCC2CC2)C1.O=C(O)C(F)(F)F` (stereo not given) stands 98%; under `CC(C)NC(=O)C1CCc2nnc(CNC(=O)c3ccc(Cl)cc3Cl)n21` (stereo not given), 98.13%.
Then `CCN(Cc1cccs1)C(=O)c1ccc(=O)n(C)c1`, with 17.88%; and `Cc1nc([C@H]2C[C@@H]3CCN(C(=O)c4ccnnc4)C[C@H]3O2)sc1C`, with -5.019%.
Then `COc1cccc(S(=O)(=O)N2C[C@@H](O)[C@H](N(C)C)C2)c1`, with 179.9%; and `c1cn(CC2CCOCC2)c(-c2cc(CN3CCCC3)cs2)n1`, with 5.864%; and `Cc1cnn(CCNCc2csc(-c3cccs3)n2)c1`, with -4.856%.
`CC(C#N)CSc1ccccc1NCC(=O)NC(=O)NC(C)(C)C` (stereo not given): the “Percent Effect” value is listed as -19.45%.
Under `COc1cccc(-n2nnc(C(=O)N3CCCC3)c2C)c1` stands -5.233%.
Under `CNc1cc(C)nc(-c2cc(NC)nc3[nH]ccc23)n1` stands 82.65%.
As for `Cc1cnc(CN2CCOC(CN(C)c3cccnn3)C2)cn1` (stereo not given), the “Percent Effect” value is 10.01%.
Then `O=C(NCCn1ccnc1C1CCOC1)c1cccnc1` (stereo not given), with -7.177%; and `Cc1ncsc1C(=O)NCCSCc1cccs1`, with -6.016%; and `COc1ccc(C2CCCN2Cc2ccc(S(=O)(=O)N(C)C)o2)cc1` (stereo not given), with 151.6%.
Then `COc1ccccc1-c1ccc(C2CCCN(C(C)=O)C2)nc1` (stereo not given), with 120.7%; and `CCn1ncc(NC(=O)c2cc(C3CC3)nc3c2c(C)nn3C)c1C`, with 0.1323%; and `Cn1ccnc1Sc1ncc(C(=O)N2CCCCC2)cc1Cl`, with 1.099%.
Then `COc1cc(C)ccc1OCc1nc(C(=O)N2CCC(C)CC2)co1`, with -9.42%; and `CN(C)S(=O)(=O)N1C[C@H]2CCC[C@@]2(COc2cccnc2)C1.O=C(O)C(F)(F)F`, with 5.762%.
As for `Cc1nccn1-c1ccc(N2CCC(NC(C)C(C)C)CC2)cc1` (stereo not given), the “Percent Effect” value is given as 16.28%.
Then `Cc1nnc(CN(C)CC(=O)N2CCCN(C3CCCC3)CC2)n1C`, with -1.28%.
Turning to `CC(NCc1ccc(F)cc1)c1ccc2[nH]c(=O)[nH]c2c1` (stereo not given), the “Percent Effect” value is given as 94.79%.
Then `CC(Oc1cccc(Cl)c1)C(=O)Nc1cnn(CCN(C)C)c1` (stereo not given), with -6.613%; and `CCn1cc(CNC2CC(=O)N(CCc3cccc(Cl)c3)C2)cn1` (stereo not given), with -6.807%.
Turning to `O=C(Cn1ccc(=O)cc1)N1C[C@H]2CC[C@@H]1CN(c1ncccn1)C2`, the “Percent Effect” value is -6.945%.
Under `Cc1nc2cc(F)cc(C(=O)N3CCN(CC(C)O)CC3)c2nc1C` (stereo not given) stands -10.08%.
Under `CC(C)S(=O)(=O)N1CCCC(c2nccn2Cc2cccnc2)C1` (stereo not given) stands -1.301%; under `Cn1cc(C(=O)N2CC[C@@H]3[C@@H]2CCN3c2ccccn2)cn1`, -3.073%.
Under `Cc1cc(CN(C)CCC(O)c2ccccc2)no1` (stereo not given) stands 107.6%; under `Cc1nc(CN2CCCN(C(=O)c3c(C)oc(C)c3C)CC2)cs1`, 108.1%; under `CCc1cnc(CN(C)C2CCN(CCn3cc(C#N)cn3)C2)o1` (stereo not given), 85.15%.
For `Cc1cccc(-c2noc(CN3CCCC3Cn3cccn3)n2)c1` (stereo not given), the “Percent Effect” value turned out to be 3.964%.
Then `Cc1nc(CN2C[C@@H]3CN(C(=O)c4cnccn4)C[C@@H]3C2=O)cs1`, with 9.269%; and `CCc1nnc2n1CCN(C(=O)c1ccc(-c3ccco3)nc1C)C2`, with -7.114%.
Take `O=C(O)C(F)(F)F.O=C1CC2(CCN(CCO)C2)CN1c1cccc(F)c1` (stereo not given): the “Percent Effect” value is 6.062%.
Then `Cc1ccc(CN(CC(=O)NC2CCOCC2)c2ccc(F)cc2)o1`, with -4.166%; and `COCCN1CC(O)CN(C(=O)c2ccc(SC)cc2)CC1=O` (stereo not given), with 110.7%.
Consider `Cn1cccc1C(=O)NCc1cn2c(n1)CN(c1ncccn1)CC2`, for which the “Percent Effect” value is on record as -46.58%.
Turning to `O=C(c1cccc2[nH]ccc12)N1CCC2(CCOC2)C1` (stereo not given), the “Percent Effect” value is on record as -0.4242%.
Then `O=C(Cc1ccc(F)cc1)NCCNS(=O)(=O)C1CCCC1`, with 108.3%; and `Cn1ncc(N2CCC(CNC3Cc4ccccc4C3)C2)cc1=O` (stereo not given), with -0.06487%.
Then `CC1=CC(C)(C)N(CN2C(=O)c3ccccc3C2=O)c2ccc(C)cc21`, with -18.46%; and `Cc1cnc(-c2nc(O)c3c(n2)CN(C(=O)C2CC2)CC3)cn1`, with 165.3%; and `Cc1noc(C(C)C)c1C(=O)NCC(c1cccc(F)c1)N(C)C` (stereo not given), with -3.913%.
Under `CC[C@@]1(O)CCN(C(=O)c2ccc(-n3cnnc3)cc2)C[C@H]1O` stands 5.833%; under `Cc1n[nH]c(C)c1CNC(=O)NC1CCCN(c2ccccc2F)C1` (stereo not given), -5.16%; under `Cc1nc(N(C)CCN(C)C)c2cnn(C)c2n1`, -4.82%.
In the case of `CCOc1cc(/C=C/c2ncc(C(=O)O)s2)cc(Cl)c1OC`, the “Percent Effect” value is reported as 3.266%.
Then `CCOC(=O)[C@H]1[C@@H](O)C(=O)N(C)C12CCN(C(=O)c1ccccc1)CC2`, with 113.3%; and `CNc1cc(C2CCCN2C(=O)CCc2cnn(C)c2C)ccn1` (stereo not given), with 114.3%; and `Cc1ccccc1CS(=O)(=O)c1nnc(N2CCOCC2)s1`, with -8.396%.
As for `Cc1cncnc1C1CCN(C(=O)CN(C)C)CC1`, the “Percent Effect” value is given as 107.4%.
`COCCn1ccnc1C1CCCN(c2cnccn2)C1` (stereo not given): the “Percent Effect” value came out at -8.201%.
Under `COc1ccc(CN2C[C@@H](F)[C@@H](OCc3nc4ccccc4[nH]3)C2)cn1` stands -8.557%; under `O=C(c1nc2c(s1)CCCN2CC1CC1)N1CCCC1`, 21.73%.
Under `COCCN1C(=O)[C@]2(CC[C@@H]3CN(C(=O)NC4CCCC4)C[C@@H]32)N=C1C` stands -7.65%; under `Cc1ccsc1C(=O)NC(C)c1ccc2c(c1)CCC(=O)N2` (stereo not given), -2.921%; under `CN(C)C(=O)N1CCCC(C(=O)N(C)Cc2cnc(N)nc2)C1` (stereo not given), 11.15%.
`CCCc1cc(N2CCC(N[C@H]3CC[C@H](O)CC3)CC2)nc(C)n1`: the “Percent Effect” value is on record as -4.932%.
Then `O=C(Nc1ccccc1)C1CCCN(C(=O)Cn2cncn2)C1` (stereo not given), with 9.271%; and `CCn1cnnc1CNC(=O)N1CCN(c2cccs2)CC1`, with 0.168%.
Regarding `CSCc1cc(F)ccc1CNCc1cccnc1`, the “Percent Effect” value stood at 101.5%.
Then `O=c1[nH]nc2nc(N3CCOCC3)ccn12`, with 3.869%; and `Cc1nnc(NC(=O)NCc2cccnc2N(C)C)s1`, with 4.263%.
Consider `O=c1c(CN2CCSCC2)coc(O)c1CN1CCCC1`, for which the “Percent Effect” value is 112.9%.
Under `CC(=O)N(C)CC(=O)Nc1ccc(C)cc1OCc1ccccc1` stands 2.382%; under `CCn1cc(CN2CCCN(C(=O)CCn3cc(C)cn3)CC2)cn1`, 86.19%; under `COc1ccc(CN(C)Cc2cccc(C#N)c2)c(OC)c1`, 0.7087%.
Take `Cc1cc(CN(C)C2CCCN(c3cccnn3)C2)no1` (stereo not given): the “Percent Effect” value turned out to be 110.4%.
Then `CN1CCN(C(=O)c2cccc(S(=O)(=O)NCC3(C)COC3)c2)CC1`, with -15.33%; and `CCN(Cc1nc2c(cnn2C)c(=O)[nH]1)c1ccc(OC)c(OC)c1`, with 11.95%.
Under `CC(C)[C@H](NC(=O)c1cccc(CCC(C)(C)O)c1)C(N)=O` stands -12.73%; under `Cc1ccc(N2CCCN(C(=O)CC3CCCO3)CC2)nn1` (stereo not given), 4.405%; under `CN(CCCc1n[nH]c(N)c1C#N)C(=O)NC1CC1`, 0.449%.
Under `CCNC(=O)c1ccnc(CC2COc3c(cccc3OC)C2)c1` (stereo not given) stands 109.1%; under `O=C(O)C(F)(F)F.O=c1cccnn1CC1CN(Cc2ccsc2)Cc2nccn2C1` (stereo not given), 13.39%.
In the case of `Oc1cc(CCC2CCCCN2)cc(-c2cccnc2)c1` (stereo not given), the “Percent Effect” value stood at 13.71%.
Turning to `O=C(O)C(F)(F)F.O=C(c1cccc(Cl)c1)N1CC[C@H]2[C@H]1CCN2CC1CC1`, the “Percent Effect” value was determined as -19.81%.
Under `c1ccc(-c2nnc(CN3CCCC3Cn3cncn3)o2)cc1` (stereo not given) stands 126.9%; under `CCN1CCC(NC(=O)N(C)Cc2csc3ccccc23)CC1`, 1.913%; under `CC(C)(C)OC(=O)NCC1CCN(C(=O)c2ccccc2O)C1` (stereo not given), -1.633%.
Then `Oc1ccc(-c2c(-c3ccccc3)ncn2C2CCNC2)cc1` (stereo not given), with 5.17%; and `O=C(NCC1CC1)[C@@H]1CCO[C@@H]2CCN(Cc3ccco3)C[C@H]21.O=C(O)C(F)(F)F`, with -5.269%.
Under `Cc1ncccc1CNc1ccc(OCCO)nc1` stands -18.76%.
For `c1cc(CNCc2cccc3c2OCCO3)cc(Cn2cncn2)c1`, the “Percent Effect” value is on record as 82.82%.
Regarding `O=C(O)C(F)(F)F.O=C(c1ccnnc1)N1C[C@@H]2C[C@@H](c3nc(C4CC4)cs3)O[C@@H]2C1`, the “Percent Effect” value was 114.8%.
Under `COCC1CN(Cc2ccc(OC)cc2)Cc2nnn(CC3CC3)c21.O=C(O)C(F)(F)F` (stereo not given) stands -5.304%.
Then `Cc1noc(CN2CCN(C(C)C(=O)NCc3cccs3)CC2)n1` (stereo not given), with 10.97%; and `Cn1ncnc1NCc1ccc(F)cc1`, with 113.5%; and `CN(C)CC1(O)CCCN(Cc2cnc(-c3ccco3)nc2)CC1` (stereo not given), with 2.959%.
Then `CNC(=O)CS(=O)(=O)C1CCN(S(=O)(=O)c2c(F)cccc2F)CC1`, with 3.089%; and `CC(=O)c1cnc(NCC2OCCc3ccccc32)nc1C` (stereo not given), with 8.592%.
Regarding `CCN(C)C(=O)c1cccc(S(=O)(=O)NCCc2csc(N)n2)c1`, the “Percent Effect” value is on record as -2.209%.
